# Measurements from PubChem BioAssay.
# Calls of active or inactive are those of the source.
# Tests used:
# [1] = small molecules captured by biotinylated probe aFSTL3 – biochemical, small-molecule microarray, fluorescence 635/667, stem cell growth factor project, primary screen (AID 1064); conditions: higher = more signal;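 further: measures binding of the biotinylated anti-FSTL3 antibody to printed compounds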
# [2] = binders from COS7 lysate, DM2A8 probe, primary screen, torsin A project, cell lysate, small-molecule microarray, fluorescence 635/667 (AID 1065); conditions: higher = more signal, COS7 lysate expressing mutant human TOR1A
# [3] = small molecules captured by biotinylated probe aFGF2 – biochemical, small-molecule microarray, fluorescence 635/667, stem cell growth factor project, primary screen (AID 1067); conditions: higher = more signal;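 further: measures binding of biotinylated aFGF2 protein to printed compounds on slides; z-score merges feature fluorescence and signal-to-noise across triplicate slides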
# [4] = small molecules captured by biotinylated probe aFGF10 – biochemical, small-molecule microarray, fluorescence 635/667, stem cell growth factor project, primary screen (AID 1071); conditions: higher = more signal;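 further: score merges 667 nm spot intensity and signal to noise from triplicate slides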
# [5] = target: Neurogenic locus notch homolog protein 2 (Homo sapiens) (UniProt Q04721); test: small molecules binding Notch2 protein – biochemical, small-molecule microarray, 635 nm fluorescence, stem cell growth factors, primary screen (AID 1073); conditions: higher = more signal
# Neurogenic locus notch homolog protein 2 (Homo sapiens), sequence (Q04721 whole entry, looked up, canonical isoform): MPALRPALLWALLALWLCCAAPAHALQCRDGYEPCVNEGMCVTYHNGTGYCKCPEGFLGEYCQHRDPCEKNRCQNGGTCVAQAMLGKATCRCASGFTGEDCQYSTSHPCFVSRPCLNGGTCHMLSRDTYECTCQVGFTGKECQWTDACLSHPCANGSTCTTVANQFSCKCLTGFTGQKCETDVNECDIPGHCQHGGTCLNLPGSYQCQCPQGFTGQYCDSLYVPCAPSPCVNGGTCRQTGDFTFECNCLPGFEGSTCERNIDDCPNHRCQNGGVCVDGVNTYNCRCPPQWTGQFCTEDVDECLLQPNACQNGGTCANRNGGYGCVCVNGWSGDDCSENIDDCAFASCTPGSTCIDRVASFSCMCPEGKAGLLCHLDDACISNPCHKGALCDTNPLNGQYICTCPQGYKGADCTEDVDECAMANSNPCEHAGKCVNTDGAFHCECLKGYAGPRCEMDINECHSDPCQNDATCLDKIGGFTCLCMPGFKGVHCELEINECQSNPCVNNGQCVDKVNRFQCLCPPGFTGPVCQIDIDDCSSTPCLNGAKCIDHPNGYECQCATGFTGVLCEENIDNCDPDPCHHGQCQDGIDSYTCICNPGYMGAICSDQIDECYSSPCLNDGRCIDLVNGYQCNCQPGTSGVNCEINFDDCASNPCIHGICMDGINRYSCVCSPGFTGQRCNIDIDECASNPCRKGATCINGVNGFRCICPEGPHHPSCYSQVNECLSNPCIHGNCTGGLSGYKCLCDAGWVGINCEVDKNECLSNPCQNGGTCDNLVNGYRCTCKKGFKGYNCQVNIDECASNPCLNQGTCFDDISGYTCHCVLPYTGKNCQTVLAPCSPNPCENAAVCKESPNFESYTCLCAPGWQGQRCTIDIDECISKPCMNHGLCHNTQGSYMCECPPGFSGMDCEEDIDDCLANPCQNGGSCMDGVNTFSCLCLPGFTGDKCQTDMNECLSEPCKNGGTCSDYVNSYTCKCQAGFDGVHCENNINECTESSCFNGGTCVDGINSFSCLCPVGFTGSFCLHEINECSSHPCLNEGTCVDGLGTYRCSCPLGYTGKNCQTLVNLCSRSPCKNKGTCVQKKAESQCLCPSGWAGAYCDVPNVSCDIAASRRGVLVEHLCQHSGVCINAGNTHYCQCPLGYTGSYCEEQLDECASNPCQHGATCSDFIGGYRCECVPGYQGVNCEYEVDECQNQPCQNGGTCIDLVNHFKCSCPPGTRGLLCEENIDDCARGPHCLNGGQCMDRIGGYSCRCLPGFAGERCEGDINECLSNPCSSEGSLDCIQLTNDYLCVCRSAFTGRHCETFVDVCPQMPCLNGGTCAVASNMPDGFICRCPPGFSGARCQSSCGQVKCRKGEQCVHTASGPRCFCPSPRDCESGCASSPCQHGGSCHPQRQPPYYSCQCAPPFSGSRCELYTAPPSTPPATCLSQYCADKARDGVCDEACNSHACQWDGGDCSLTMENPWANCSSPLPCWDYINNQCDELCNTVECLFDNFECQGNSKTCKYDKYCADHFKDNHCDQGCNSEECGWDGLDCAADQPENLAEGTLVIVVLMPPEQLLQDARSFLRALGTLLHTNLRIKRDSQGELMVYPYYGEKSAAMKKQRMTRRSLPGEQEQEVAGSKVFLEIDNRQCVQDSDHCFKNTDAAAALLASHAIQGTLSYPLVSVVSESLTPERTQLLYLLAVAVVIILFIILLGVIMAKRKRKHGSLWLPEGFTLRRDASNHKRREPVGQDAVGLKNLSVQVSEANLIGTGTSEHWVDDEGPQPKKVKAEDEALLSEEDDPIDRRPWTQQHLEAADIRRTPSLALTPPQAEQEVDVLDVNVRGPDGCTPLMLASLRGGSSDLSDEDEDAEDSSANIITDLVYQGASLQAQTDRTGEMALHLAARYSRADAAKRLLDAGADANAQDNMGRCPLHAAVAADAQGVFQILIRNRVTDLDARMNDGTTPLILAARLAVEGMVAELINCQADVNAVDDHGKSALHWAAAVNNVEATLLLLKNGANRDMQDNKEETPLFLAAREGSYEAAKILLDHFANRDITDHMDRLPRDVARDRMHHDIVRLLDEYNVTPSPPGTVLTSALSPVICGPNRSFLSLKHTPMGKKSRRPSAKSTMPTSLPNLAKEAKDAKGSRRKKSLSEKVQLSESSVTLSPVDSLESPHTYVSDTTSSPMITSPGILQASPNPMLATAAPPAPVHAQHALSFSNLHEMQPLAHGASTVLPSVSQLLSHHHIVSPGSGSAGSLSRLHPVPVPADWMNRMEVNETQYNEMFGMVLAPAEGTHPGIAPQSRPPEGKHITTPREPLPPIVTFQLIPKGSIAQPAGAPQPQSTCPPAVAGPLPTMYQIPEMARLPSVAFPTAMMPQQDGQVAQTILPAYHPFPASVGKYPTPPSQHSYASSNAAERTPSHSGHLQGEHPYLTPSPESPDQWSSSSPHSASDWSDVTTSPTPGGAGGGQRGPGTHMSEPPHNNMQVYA
# [6] = target: Pro-neuregulin-1, membrane-bound isoform (Homo sapiens) (UniProt Q02297); test: small molecules binding neuregulin-1 protein – biochemical, small-molecule microarray, fluorescence 635/667, psychiatric disease protein project, primary screen (AID 1075); conditions: NRG1 binding, 635 nm fluorescence, higher = more signal;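 further: score combines 667 nm spot fluorescence with signal to noise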
# Pro-neuregulin-1, membrane-bound isoform (Homo sapiens), sequence (Q02297 whole entry, looked up, the tested form may be a part, canonical isoform): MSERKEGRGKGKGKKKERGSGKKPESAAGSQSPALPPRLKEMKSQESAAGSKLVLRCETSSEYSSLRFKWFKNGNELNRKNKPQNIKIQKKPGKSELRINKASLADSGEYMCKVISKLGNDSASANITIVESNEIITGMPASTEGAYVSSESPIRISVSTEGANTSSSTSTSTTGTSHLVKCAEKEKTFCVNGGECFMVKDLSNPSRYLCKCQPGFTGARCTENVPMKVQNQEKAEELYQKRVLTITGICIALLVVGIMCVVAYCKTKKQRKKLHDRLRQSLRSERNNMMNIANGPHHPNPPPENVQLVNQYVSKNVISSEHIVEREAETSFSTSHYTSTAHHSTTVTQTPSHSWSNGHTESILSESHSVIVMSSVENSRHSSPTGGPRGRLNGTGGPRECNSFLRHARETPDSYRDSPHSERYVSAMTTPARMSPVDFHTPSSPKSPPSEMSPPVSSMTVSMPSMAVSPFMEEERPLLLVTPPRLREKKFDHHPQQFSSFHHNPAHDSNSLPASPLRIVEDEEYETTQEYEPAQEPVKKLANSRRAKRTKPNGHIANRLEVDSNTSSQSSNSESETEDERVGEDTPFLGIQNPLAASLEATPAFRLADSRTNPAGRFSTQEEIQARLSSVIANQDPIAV
# [7] = test system: Neuregulin-1 EGF-like domain; test: small molecules binding NRG1 EGF domain – biochemical, small-molecule microarray, 635 nm fluorescence, primary screen (AID 1081); conditions: higher = more signal;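 further: binding of the protein to compounds printed on small-molecule microarray slides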
# [8] = FRG1 expression reporter modulators in myotubes – cell-based, C2C12 myotubes, firefly/Renilla luciferase, luminescence, FRG1 inhibition for FSHD, primary screen (AID 1084); conditions: FRG1 promoter luciferase, higher = more signal, called active from +8 up or from −8 down
# [9] = small molecules captured by biotinylated probe aFST – biochemical, small-molecule microarray, fluorescence 635/667, stem cell growth factor project, primary screen (AID 1086); conditions: higher = more signal;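 further: score merges 667 nm fluorescence with signal-to-noise of each printed compound spot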
# [10] = binders of probe aHhip on microarray, primary screen, stem cell growth factor project, biochemical, small-molecule microarray, fluorescence 635/667 (AID 1087); conditions: higher = more signal;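 further: score merges spot fluorescence at 667nm with spot signal to noise ratio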
# [11] = test system: PRMT1 (protein arginine N-methyltransferase 1); test: small molecules binding arginine methyltransferase PRMT1 – biochemical, small-molecule microarray, 635 nm fluorescence, primary screen (AID 1088); conditions: higher = more signal;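 further: binding of Prmt1 protein to compounds spotted on small-molecule microarray slides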
# [12] = growth effects on S. cerevisiae YJM789 – YJM789 clinical isolate, OD600, 24 h, basal, primary screen (AID 1089); conditions: higher = more signal, called active from +8 up or from −8 down;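 further: growth of clinical yeast isolate S. cerevisiae YJM 789 seeded 1000 cells per well; test concentration not given here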
# [13] = S. pombe growth modifiers, basal conditions – strain 972, OD600, 24 h, no modulator, primary screen (AID 1090);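 further: basal condition with compound alone and no growth modifier present; test concentration not given here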; conditions: S. pombe 972 growth, higher = more signal, called active from +8 up or from −8 down
# [14] = budding yeast growth modifiers under rapamycin – strain BY4716, OD600, 96 h, primary screen (AID 1091); further: test concentration not given here; conditions: S. cerevisiae BY4716 + rapamycin, higher = more signal, called active from +8 up or from −8 down
# [15] = target: Torsin-1A-interacting protein 2 (Homo sapiens) (UniProt Q8NFQ8); test: small molecules binding lysate-expressed LULL1 – cell lysate, human LULL1 lysate, 635/667 nm fluorescence, primary screen (AID 1092); conditions: small-molecule microarray, hLULL1 lysate binding, 635 nm fluorescence; higher = more signal;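 further: probe is lysate of COS7 cells overexpressing human LULL1; score merges per-feature 667 nm fluorescence with signal-to-noise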
# Torsin-1A-interacting protein 2 (Homo sapiens), sequence (Q8NFQ8 whole entry, looked up): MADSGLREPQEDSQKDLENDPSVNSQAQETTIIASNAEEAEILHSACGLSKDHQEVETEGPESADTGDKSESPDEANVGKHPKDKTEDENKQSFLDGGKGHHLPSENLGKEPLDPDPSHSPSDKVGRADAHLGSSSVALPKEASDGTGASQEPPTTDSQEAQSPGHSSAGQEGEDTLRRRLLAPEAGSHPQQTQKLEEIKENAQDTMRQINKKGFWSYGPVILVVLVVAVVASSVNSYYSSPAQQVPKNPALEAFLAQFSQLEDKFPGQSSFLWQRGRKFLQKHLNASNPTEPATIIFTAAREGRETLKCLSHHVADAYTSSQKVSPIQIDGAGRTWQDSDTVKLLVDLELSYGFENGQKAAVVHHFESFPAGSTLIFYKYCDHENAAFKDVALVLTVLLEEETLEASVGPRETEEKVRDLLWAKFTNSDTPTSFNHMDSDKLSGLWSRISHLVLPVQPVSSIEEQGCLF
# [16] = optical density change of DRC41 E. coli – strain DRC41, OD650, 24 h, E. coli filamentation project, primary screen (AID 1093);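 further: MC1000 strain lacking acrAB efflux and sulA so SOS filamentation is blocked; test concentration not given here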; conditions: E. coli DRC41 growth, higher = more signal, called active from +8 up or from −8 down
# [17] = probe aLefty2 binding to arrayed compounds – biochemical, biotinylated probe, 635/667 nm fluorescence, primary screen (AID 1094); conditions: small-molecule microarray, higher = more signal;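 further: score merges spot fluorescence near 667 nm with spot signal-to-noise ratio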
# [18] = test system: Noggin (protein binding on small-molecule microarray); test: small molecules binding Noggin protein – biochemical, 635/667 nm fluorescence, primary screen (AID 1095); conditions: 635 nm fluorescence, higher = more signal;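 further: score merges 667 nm feature fluorescence with signal to noise over triplicate slides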
# [19] = target: Neurogenic locus notch homolog protein 3 (Homo sapiens) (UniProt Q9UM47); test: small molecules binding NOTCH3 protein – biochemical, 635/667 nm fluorescence, primary screen (AID 1096); conditions: small-molecule microarray, 635 nm fluorescence, higher = more signal
# [20] = probe aEGFR binding to arrayed compounds – biochemical, biotinylated probe, 635/667 nm fluorescence, primary screen (AID 1097); conditions: small-molecule microarray, higher = more signal;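 further: probe is a biotinylated anti-EGFR antibody binding compounds printed on slides; score combines fluorescence near 667 nm and signal to noise of each spot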
SMILES,composite z-score [1],composite z-score [2],composite z-score [3],composite z-score [4],composite z-score [5],composite z-score [6],composite z-score [7],z-score [8],composite z-score [9],composite z-score [10],composite z-score [11],z-score [12],z-score [13],z-score [14],composite z-score [15],z-score [16],composite z-score [17],composite z-score [18],composite z-score [19],composite z-score [20]
O=C(NC1CC1)[C@@H]1c2ccccc2C(=O)N(Cc2ccccc2)[C@H]1c1ccc(CO)cc1,0.176,-0.301,-0.0606,0.207,-0.454,1.4,1.4,-2.71 (inactive),0.646,-0.493,0.449,0.763 (inactive),0.109 (inactive),0.0225 (inactive),2.63,0.958 (inactive),-0.479,-0.43,-0.0341,-0.366
O=C1c2ccccc2[C@](Cc2ccccc2I)(C(=O)NCc2ccccc2)[C@H](c2ccc(CO)cc2)N1C1CCCCC1,-0.126,0.106,-0.0291,0.753,1.13,1.76,1.27,-1.6 (inactive),0.671,0.189,1.27,-0.0116 (inactive),-1.32 (inactive),-0.0677 (inactive),1.78,-0.403 (inactive),0.117,1.32,0.918,0.494
NC(=O)N1C(=O)C2C(C1=O)C1C=C(CCCO)C2C(c2cccs2)N1Cc1cc2c(cc1Br)OCO2 (stereo not given),-0.137,0.314,-0.0036,0.0276,0.0449,0.453,1.16,-1.85 (inactive),0.117,-0.0645,0.0811,-1.75 (inactive),-0.498 (inactive),-1.79 (inactive),1.84,0.263 (inactive),-0.0362,0.0233,0.508,-0.0978
CC=CC(O)C1C=CC2C(=O)N(c3ccccc3)C(=O)C2N1Nc1ccccc1 (stereo not given),0.393,0.274,-0.0114,1.02,1.68,1.91,1.29,0.568 (inactive),1.14,-0.0852,1.55,0.0831 (inactive),-0.32 (inactive),-0.474 (inactive),3.33,0.143 (inactive),0.209,0.0919,1.09,0.113
CCOC(=O)C1=CC[C@@H](c2ccccc2)N(S(=O)(=O)c2ccc(C)cc2)C1,0.694,0.235,0.0497,-0.0495,0.681,-0.273,0.643,-3.73 (inactive),0.648,0.0274,-0.363,0.483 (inactive),1.09 (inactive),2.72 (inactive),0.353,-0.855 (inactive),0.365,-0.0914,-0.198,-0.0521
